According to PubChem BioAssay (Tox21):
Inconclusive results are not listed. Values without a mark were called inactive. Calls of active or inactive are those of the source. Calls come from the whole dose curve; as a rule, active = well fitted activation curve with a large enough effect in the repeat runs; inconclusive = weak or mixed curves; inactive = flat fitted curve, though single readings scatter.

Experiment: A CellTox Green Cytotoxicity Assay to monitor cytotoxicity in HepG2 cells - 32 hour (AID 1224883); note: nearly all actives have a fitted effect of over 50% in size
Details: CellTox Green fluorescence; series mostly up to 76.8 µM; cytotoxicity increase: at the top concentration
Procedure, shortened: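 Cells and non-lytic dye reagent are dispensed together (600 HepG2 cells/well) and incubated 5 h before DMSO compound transfer. Kinetic fluorescence is then recorded in the same wells during 40 h at 37 C.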
% is set by controls: 0 for no effect and ±100 for the full control effect; potency is the fitted concentration of half-maximal effect.

First: CC(C(=O)O)c1ccc2c(c1)Cc1cccnc1O2 (centres undefined)
Second: O=C1c2ccccc2C(=O)C1c1ccc2ccccc2n1
The “cytotoxicity increase” value of the first is lower: -17.3% [at 35.3 µM] for the first, -15.5% [at 35.3 µM] for the second.

First: CC(C)(C)NCC(O)COc1ccc(NC(=O)NC2CCCCC2)cc1 (centres undefined)
Second: CCC(=O)O[C@]1(C(=O)COC)[C@@H](C)C[C@H]2[C@@H]3CCC4=CC(=O)C=C[C@]4(C)C3(F)[C@@H](O)C[C@@]21C (some centres undefined)
The “cytotoxicity increase” value of the first is higher: 0.76% [at 35.3 µM] for the first, -8.69% [at 35.3 µM] for the second.

Going from `CC1=C(C)C(=O)C(CCCCC#CCCCC#CCO)=C(C)C1=O` to `CCCCCCCCCCCCSCCOCCO`, the “cytotoxicity increase” value falls from 3.53% [at 35.3 µM] to -2.64% [at 35.3 µM].

In the case of `Clc1cc(Cl)c2c(c1)N=C1CCCCCN1C2`, the “cytotoxicity increase” value is reported as -1.11% [at 35.3 µM].

Going from `Cc1cc(SC2=C(O)C[C@@](CCc3ccc(N)cc3)(C(C)C)OC2=O)c(C(C)(C)C)cc1CO` to `O=C(O)c1ccccc1-n1cc(C(=O)O)c(=O)c2cc(Nc3c(F)cc(F)cc3Cl)c(Cl)cc21`, the “cytotoxicity increase” value rises from -8.56% to 0.322%.

First: CC(C)CCCCCCCOC(=O)c1ccc(C(=O)OCCCCCCCC(C)C)c(C(=O)OCCCCCCCC(C)C)c1
Second: CCOC(=O)CC(O)(CC(=O)OCC)C(=O)OCC
The “cytotoxicity increase” value of the first is higher: 0.189% for the first, -9.68% for the second.

Compared with `O=S(=O)(O)c1cc(Cl)c(Cl)cc1Cl`, `O=C(Cl)c1cc(Cl)cc(Cl)c1` is lower in “cytotoxicity increase” value: 20.8% for the first, -1.43% for the second.

First: Cc1nc(C)c(C)nc1C
Second: COC(=O)C(C)(C)C
The “cytotoxicity increase” value of the first is lower: -4.46% for the first, 7.34% for the second.

First: CCCC(=O)OCCC(C)C
Second: C=CC(O)CCCCC (centres undefined)
The “cytotoxicity increase” value of the first is higher: -3.91% for the first, -4.26% for the second.

Going from `C=CC(C)CCC=C(C)C` (centres undefined) to `CC(C)=CCC/C(C)=C/C=N/O`, the “cytotoxicity increase” value falls from -2.43% to -4.73%.

Compared with `C=C[Si](OCC)(OCC)OCC`, `CCOC(C)OCC` is higher in “cytotoxicity increase” value: -17.2% for the first, -4.38% for the second.

In the case of `CCC(CC)C(=O)O`, the “cytotoxicity increase” value is reported as 2.62%.

For `C[C@H](CN1CCCC1)C(=O)c1ccc(C(F)(F)F)cc1`, the Potency was 21.3 µM (active).
With `Oc1ccc(Oc2ccccc2)cc1` the Potency was 36.9 µM (active).
